Measurements: PubChem BioAssay (NCATS)
Inconclusive results are not listed. The source made the active and inactive calls. Calls follow the shape of the dose curve; as a rule, active = well fitted inhibition curve with a large enough effect; inconclusive = small, poorly fitted or top-dose-only effect; inactive = no such curve, though single readings can be large or run the other way.

Test: qHTS for Inhibitors of the Aldehyde Dehydrogenase Family (ALDH1A2, ALDH1A3, ALDH2, ALDH3A1) (AID 2061307); also: nearly all actives have a fitted effect of over 50% in size; as to Potency: test system not described further here
Settings: ALDH inhibition qHTS; series mostly up to 50.3 µM; activity change, negative = inhibition: at the top concentration
% is scaled to controls: 0 for no effect and ±100 for the full control effect; potency is read from the fitted curve at half-maximal effect.

Activity change, negative = inhibition, inactive:
CC(=O)Nc1cccc(C(=O)Nc2nc(-c3ccc4c(c3)CCC(=O)N4)cs2)c1 -51.7% [at 34.4 µM]
CC(=O)c1ccc(NC(=O)c2cnn(-c3cccc(F)c3)c2-n2cccc2)cc1 -80.6% [at 34.4 µM]
CN(C)c1ccc(NC(=O)c2cn(-c3ccccc3)nn2)cn1 -6.95% [at 34.4 µM]
Oc1[nH]c2ccccc2c1N=NC(=S)Nc1ccc2c(c1)CCC2 -18.5%
O=C(c1cccc(F)c1)N1CCCC2(CCN(C(c3ccccc3)c3ccccc3)C2)C1 (stereo not given) -79.3%
N[C@@H](CCC(=O)O)C(=O)Nc1cccc(-c2nn3c(=O)cc(N4CCNCC4)nc3s2)c1 -3.94%
COc1ccc(F)cc1NC(=O)Cc1csc(-c2ccccc2Cl)n1 -58.1% [at 34.4 µM]
Cc1nn(-c2ccc(C(F)(F)F)cn2)c(C)c1CC(=O)Nc1ccc(C(N)=O)cc1 0% [at 34.4 µM]
COc1ccc(-n2c(C)c(C(=O)c3ccccc3)c3cc(O)ccc32)cc1 3.6% [at 34.4 µM]
Cc1sc(-n2nc(-c3ccccc3)c(Cc3ccc(S(N)(=O)=O)cc3)c2N)nc1C(=O)O -18.3%
O=C(Nc1ncccc1O)c1ccc(S(=O)(=O)Nc2ccccc2)cc1 -23.9%
Cc1ccc(-c2cc3c(nn2)-c2ccccc2C3=O)cc1 -15.1%
Cc1n[nH]c(C)c1-n1c2c(cc(-c3nc(-c4ccc(Cl)cc4)cs3)c1=O)C(=O)CC(C)(C)C2 -6.05%
CN1CCN(CC(=O)N2c3ccc(S(=O)(=O)NCCNC(=O)OC(C)(C)C)cc3C(=O)Nc3cccnc32)CC1 -20.5%
COc1ccc(OC)c(NC(=O)c2cccc(Nc3ncccn3)c2)c1 0.0532% [at 34.4 µM]
Cc1cccc(C)c1Nc1c(-c2ccccn2)nc2ccc(Cl)cn12 -2.05%
O=C(Nc1ccc(C(=O)N2CCCC2)cc1)c1cccc(Cl)c1 -64.8% [at 34.4 µM]
CCOc1c(Cl)cc(CNc2ccc3[nH]c(=O)[nH]c3c2)cc1OC -34.7% [at 34.4 µM]
COc1ccc(-n2c(CSCc3ccccc3)c(C(C)=O)c3cc(O)ccc32)cc1 1.96% [at 34.4 µM]
COc1ccc(N2CCN(C(=O)c3cnc(N4CCCCC4)c4ccccc34)CC2)cc1 -30%
O=C(Nc1ccc(S(=O)(=O)N2CCOCC2)cc1)c1ccc(CN2CCc3ccccc3C2)cc1 13.7%
c1ccc(CN2CCN(c3nccc(-c4ccncc4)n3)CC2)nc1 -59.1% [at 34.4 µM]
c1cc(NC2CNC2)nc(-c2cnc3ccccn23)c1 9.03%
O=C(CSc1nc2ccccc2c(=O)[nH]1)Nc1nc(-c2ccc(Br)cc2)cs1 -14.1%
O=C(Nc1nncs1)c1ccn(-c2ccc(F)cc2)n1 0% [at 34.4 µM]
COc1ccc2c(c1)CCNC2Cc1ccc(OC)c(O)c1 (stereo not given) -18.8%
COc1cccc2cc(C(=O)Nc3ccc(C)cc3)c(=O)oc12 -25.8% [at 34.4 µM]

Potency, active:
CSc1sc(C(=O)NN)c2c1C(O)CCC2 (stereo not given) 22.5 µM
O=C(Nc1nnc(-c2ccccn2)o1)c1ccc(Cl)cc1Cl 12.7 µM
COc1ccc([N+](=O)[O-])c(S(=O)(=O)c2ccc(C)cc2)n1 2.25 µM
O=C(CN1CCC(CCc2ccccc2)CC1)Nc1ccccc1 15.8 µM
c1ccc(CCN(Cc2ccccc2)C2CCN(C3CCCCC3)CC2)cc1 7.94 µM
Cc1csc(-c2cc(-c3c(Cc4ccc(S(N)(=O)=O)c(F)c4)c(CC4CC4)nn3-c3nc(C(=O)O)cs3)ccc2F)c1 12.7 µM
CCN(CC)C(=O)c1ccc(Nc2ncnc3sc(C)c(C)c23)cc1 6.31 µM
O=[N+]([O-])c1ccc(NC(=S)N=Nc2c(O)[nH]c3ccccc23)cc1 7.12 µM
Clc1ccc(-c2noc3ncnc(N4CCCCC4)c23)cc1 11.3 µM
O=C(Nc1ccccc1F)c1nc(S(=O)(=O)Cc2ccccc2F)ncc1Cl 3.16 µM
O=C(Nc1ccc(S(=O)(=O)N2CCOCC2)cc1)c1ccc(CN2Cc3ccccc3C2)cc1 0.316 µM
Cc1c(P(=S)(c2ccccc2)c2ccccc2)[n+]2ccccc2n1C/C=C/c1ccc2ccccc2c1 3.55 µM
O=S(=O)(c1ccccc1)N1CCC(N(CCc2ccccc2)Cc2ccccc2)CC1 0.708 µM
